# Source: PubChem BioAssay
# This is a sample that favours compounds with a hit; in the whole collection about 27% have one here.
# EphB4 antag: antagonists of human EphB4-ephrin-B2 interaction; P54760; EphB4 LBD / TNYL-RAW-Alexa532 peptide, fluorescence polarization; inhibition, % at 7 µM; 97,000 tested, 0.15% active; AID 720;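 active = inhibition above the screen-wide mean inhibition plus 3 SD, cut at about 15% in these data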;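 note: 0% = DMSO wells and 100% = excess unlabeled TNYL-RAW peptide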
# Target sequence (P54760 whole entry, looked up, the tested form may be a part): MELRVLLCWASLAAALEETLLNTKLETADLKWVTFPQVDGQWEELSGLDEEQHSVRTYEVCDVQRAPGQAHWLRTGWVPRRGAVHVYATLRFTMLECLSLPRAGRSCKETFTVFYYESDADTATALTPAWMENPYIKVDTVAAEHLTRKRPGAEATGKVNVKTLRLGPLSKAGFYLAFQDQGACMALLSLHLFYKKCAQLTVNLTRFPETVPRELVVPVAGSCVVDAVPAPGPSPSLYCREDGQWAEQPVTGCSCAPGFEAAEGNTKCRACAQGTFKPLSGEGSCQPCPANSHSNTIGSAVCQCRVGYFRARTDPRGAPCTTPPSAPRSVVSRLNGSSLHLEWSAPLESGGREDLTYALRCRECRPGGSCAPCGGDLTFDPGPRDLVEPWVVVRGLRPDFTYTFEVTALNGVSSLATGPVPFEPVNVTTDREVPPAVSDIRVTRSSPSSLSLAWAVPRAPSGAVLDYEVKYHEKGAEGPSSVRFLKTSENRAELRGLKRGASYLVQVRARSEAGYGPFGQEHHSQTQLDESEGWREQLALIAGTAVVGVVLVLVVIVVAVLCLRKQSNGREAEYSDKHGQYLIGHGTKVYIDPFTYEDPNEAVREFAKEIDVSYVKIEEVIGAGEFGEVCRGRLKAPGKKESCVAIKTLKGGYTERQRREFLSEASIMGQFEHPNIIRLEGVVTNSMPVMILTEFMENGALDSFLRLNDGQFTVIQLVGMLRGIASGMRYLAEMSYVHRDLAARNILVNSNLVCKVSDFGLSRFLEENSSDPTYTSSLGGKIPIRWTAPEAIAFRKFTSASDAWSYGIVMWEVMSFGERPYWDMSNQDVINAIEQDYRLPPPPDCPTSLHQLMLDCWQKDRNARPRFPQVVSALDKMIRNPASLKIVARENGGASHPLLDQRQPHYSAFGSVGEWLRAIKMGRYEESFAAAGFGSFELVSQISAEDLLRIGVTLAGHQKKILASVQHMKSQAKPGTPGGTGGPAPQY
# CYP2C9 activ: increases human cytochrome P450 2C9 activity; AID 1024; activation factor at 5 µM; recombinant CYP2C9, luciferin-H conversion, luminescence; stronger effect = higher value; factor 1 = untreated enzyme, 0 = blocked; P11712; 96,000 tested, 1.4% active;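 active = activation factor of 2 or more for CYP2C9 at a 5 µM dose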;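 note: 0 = sulfaphenazole-blocked wells and 1 = vehicle-only wells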
# CYP2C19 activ: cytochrome P450 2C19 (human) activation | P33261 | recombinant CYP2C19, luciferin-H EGE luminescence; stronger effect = higher value; 0 = fully inhibited enzyme, 1 = untreated enzyme | activation factor at 5 µM | 96,000 tested, under 10 active;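 active = activation factor of at least 2 at 5 µM in the primary screen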;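 note: 0 = wells with 2.5 mM tranylcypromine and 1 = vehicle-only wells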
# CYP2C9 inh: blocks human cytochrome P450 2C9 | AID 777 | 96,000 tested, 20% active | P11712 | CYP2C9 Supersomes, luciferin-H conversion, luminescence | inhibition, % at 5 µM;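 active = blocking of liver enzyme CYP2C9 beyond about 50% at 5 µM, limit read from the data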
# CYP2C19 inh: blocks human cytochrome P450 2C19 | 96,000 tested, 21% active | AID 778 | P33261 | inhibition, % at 5 µM | CYP2C19 Supersomes, luciferin-H EGE luminescence, 30 min;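 active = CYP2C19 inhibition above a set limit at 5 µM in the primary screen, cut at about 50% in these data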;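 note: plate controls were negative control wells for no effect and 2.5 mM tranylcypromine positive control for full effect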
# The depositor's hits bear a star; . = not tested or not shown.
SMILES,EphB4 antag,CYP2C9 activ,CYP2C19 activ,CYP2C9 inh,CYP2C19 inh
CN1C(=O)C2ON(c3ccccc3)C(c3cccs3)C2C1=O (stereo not drawn),3,0.7,0.4,33,59*
CCN1C(=O)/C(=C\N(C(C)=O)c2ccccc2)OC1=S,-3,.,.,.,.
O=c1c2ccccc2ncn1CCCOc1ccccc1[N+](=O)[O-],-5,0.6,0.5,42,52*
Cc1ccc(Cn2nc(C)c(NC(=O)c3cc(-c4ccc5c(c4)OCO5)on3)c2C)cc1,2,0.5,0.8,53*,24
COCCNC(=O)c1ccccc1NC(=O)COc1ccccc1,9,0.5,1,46,-1
O=C(CSc1nc(Nc2ccccc2)nc(N2CCOCC2)n1)Nc1ccc2c(c1)OCCO2,3,0.4,0.4,60*,61*
O=C(Nc1ccc(Cl)cc1)c1cc(S(=O)(=O)N2CCOCC2)cs1,10,0.7,0.9,35,8
Cc1nc2cc(N3CCN(C)CC3)c(NC(=O)Cc3ccccc3)cc2c(=O)n1Cc1ccccc1,-1,0.3,0.3,67*,67*
O=C(CN1C(=O)c2ccccc2S1(=O)=O)Nc1ccc(S(=O)(=O)N2CCCCC2)cc1,2,0.4,1,62*,3
Cc1nc2cc(NC(=O)N(C)c3ccc4ccccc4c3)ccc2o1,7,0.6,0.6,38,37
CC(C)Oc1ccc(C(=O)Nc2ccccc2N2CCCC2)cc1,0,0.6,0.7,37,31
COc1ccc(Br)cc1-c1noc(-c2ccncc2)n1,-2,1,0.8,-1,22
OC12CCCCC1C(c1ccc3c(c1)OCO3)N(Cc1cccc(F)c1)CC2 (stereo not drawn),5,0.2,0.2,79*,79*
COc1cccc(-c2csc(N3CCN(C(=S)Nc4cccc(Cl)c4)CC3)n2)c1,-3,0.6,0.6,41,35
CCCSc1nc(N2CCOCC2)c2c(c1C#N)CCCC2,4,0.1,0.4,93*,59*
COc1ccc(S(=O)(=O)c2ccc(O)cc2)cc1,6,2.8*,0.3,-183,71*
CCOC(=O)c1sc(NC(=O)CSc2nnnn2-c2ccc(C)cc2C)nc1C,-8,0.9,1,6,-2
CCOC(=O)c1cnc2ccc(OC)cc2c1Nc1ccc2c(c1)OCCO2,-6,0,0.5,96*,46
COc1cc(NC(=O)C(F)(F)F)cc(OC)c1,3,0.7,0.7,35,28
CC(C)N(Cc1nc(-c2ccc(Cl)cc2)no1)C(=O)C(c1ccccc1)c1ccccc1,2,0.5,0.6,54*,38
Cc1ccc(C2C(C(=O)c3sc(C)nc3C)=C(O)C(=O)N2CCN(C)C)o1 (stereo not drawn),-1,1.3,1.2,-27,-16
Cc1cc(NC(=O)Nc2cc(C)nn2-c2ccccc2)n(-c2ccccc2)n1,-5,1,0.9,1,14
Cc1ccc2c(c1)CCCN2C(=O)c1ccoc1C,.,0.6,0.4,35,63*
Cn1c(-c2ccccc2)cnc1SCC(=O)NCc1ccco1,2,0.7,0.7,29,26
O=C(NCc1ccco1)c1nn2c(C(F)(F)F)cc(-c3cccs3)nc2c1Br,5,0.3,0.8,73*,15
SMILES,EphB4 antag,CYP2C9 activ,CYP2C19 activ,CYP2C9 inh,CYP2C19 inh
CCOC(=O)c1c(C)[nH]c(C(=O)CSc2nnc(C3CC3)n2N)c1C,0,0.3,0.3,66*,69*
O=C(CC1(O)C(=O)Nc2ccccc21)c1ccc(-n2cccc2)cc1 (stereo not drawn),8,0.9,0.9,10,10
CCn1c(SCC(=O)Nc2cc(F)ccc2C)nnc1-c1ccccc1O,2,0.2,0.1,81*,95*
O=c1c2c3c(sc2n2cnnc2n1C1CCCCC1)CCC3,.,0.9,0.9,14,13
CC1=C(C(=O)OCC2CCCO2)C(c2ccccc2Cl)NC(=O)N1 (stereo not drawn),2,.,.,.,.
COC(=O)C1CC(=O)N(CCc2c[nH]c3ccccc23)C1 (stereo not drawn),12,0.7,0,34,97*
CCCCN(C)S(=O)(=O)c1cc(Br)cc2c1N(C(=O)C1CC1)CC2,.,0.8,0.1,18,86*
Cc1cccc(-n2c(O)c(C=NC3CCS(=O)(=O)C3)c3ccccc3c2=O)c1 (stereo not drawn),-12,0.9,0.9,8,10
O=S1(=O)N=C(Nc2nncs2)c2ccccc21,0,0.5,1,46,-1
O=C(OCCCCN1C(=O)c2ccccc2C1=O)c1ccc(S(=O)(=O)N2CCCC2)cc1,.,0.8,1,16,-3
O=C(CC(c1ccc(F)cc1)c1ccco1)N1CCCC1 (stereo not drawn),.,0.8,0.2,17,78*
Cc1ccc(C(=O)c2nocc2C(=O)c2cccs2)cc1,-2,0.3,0.4,69*,62*
O=C(c1cnc2c(c1)COc1ccc(Cl)cc1-2)c1ccccc1O,3,.,.,.,.
Cc1onc(-c2ccccc2Cl)c1C(=O)OCC(=O)N1CCCc2ccccc21,.,0,0.1,96*,94*
N#Cc1c(N2CCN(C(=O)c3ccccc3Cl)CC2)nc(-c2ccccc2)c2c1CCCC2,-4,0.4,0.5,64*,50*
Cc1cc(N2CCOCC2)n2nc(C)c(-c3ccccc3)c2n1,-7,1,1,2,0
CCC1CCCCN1C(=O)c1c[nH]c2ccc(S(=O)(=O)N(C)c3ccc(Cl)cc3)cc2c1=O (stereo not drawn),3,0.2,0.3,83*,74*
CC(C)=CC(=O)OCC(=O)Nc1ccc(F)cc1Cl,4,0.8,0.4,25,63*
O=C(CS(=O)(=O)c1ccc(Cl)c(Cl)c1)Nc1ccccc1Cl,0,1.2,1,-23,1
COc1cc(NS(=O)(=O)c2ccc(Br)s2)cc(OC)c1,2,0,0,96*,100*
CN1/C(=C\C(=O)C(F)F)C(C)(C)c2ccccc21,2,0.5,0.7,53*,34
CCOC(=O)C1=C(C)Nc2ncnn2C1c1ccc(N(C)C)cc1 (stereo not drawn),.,0.6,0.6,38,41
CCOC(=O)c1c(C(C)(C)C)oc2ccc(O)cc12,9,0.9,0.7,6,32
COc1ccc(NC(C)=O)cc1NC(C)C(=O)Nc1ccc(F)cc1 (stereo not drawn),5,0.5,0.5,55*,49
Cc1ccc2[nH]c(=O)c(C(c3nnnn3CC3CCCO3)N3CCCc4ccccc43)cc2c1 (stereo not drawn),-1,0.4,0.6,60*,40
Cc1ccc(C(=O)c2cc3c(cc2N)OCCO3)cc1,.,0.3,0.3,68*,67*
O=C1NC(=S)SC1=C1CCCC1,5,0.3,0.7,74*,29
Cc1cc(NS(=O)(=O)c2ccc(NC(=O)Nc3ccc4c(c3)OCO4)cc2)no1,2,.,.,.,.
CC1(C)Nc2ccc(O)cc2-c2c1ssc2=S,-8,.,.,.,.
Cc1cccc(C)c1NC(=O)CN(C)CC(=O)Nc1ccccc1Br,-2,0.7,0.6,26,36
